Data on five compounds can be found in PubChem BioAssay.

Assay [1] in a line: compounds binding Alexa647 anti-His antibody – biochemical, small-molecule microarray, 635 nm fluorescence, artefact control for SMM control protein annotation, primary screen (AID 1128).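 Note: score merges feature fluorescence with signal-to-noise for each printed compound spot.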 Particulars: higher = more signal.
In assay [2] the test system is Human papillomavirus type 1a E7 protein (residues 1-88). Nature of the assay: HPV1a E7 small-molecule binders, primary screen, biochemical, small-molecule microarray, residues 1-88, 635 nm (AID 1129). The note with it: small-molecule microarray binding, fluorescence 635 nm; higher = more signal.
Assay [3] deals with Focal adhesion kinase 1 (Homo sapiens) (UniProt Q05397). Nature of the assay: PTK2 protein binding on printed compound slides – biochemical, small-molecule microarray, 635/667 nm fluorescence, BSA, DTT, primary screen (AID 1130).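 Note: composite of spot emission at 667 nm and signal to noise over triplicate slides.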 The note with it: 635 nm fluorescence, higher = more signal.
Focal adhesion kinase 1 (Homo sapiens), sequence (Q05397 whole entry, looked up): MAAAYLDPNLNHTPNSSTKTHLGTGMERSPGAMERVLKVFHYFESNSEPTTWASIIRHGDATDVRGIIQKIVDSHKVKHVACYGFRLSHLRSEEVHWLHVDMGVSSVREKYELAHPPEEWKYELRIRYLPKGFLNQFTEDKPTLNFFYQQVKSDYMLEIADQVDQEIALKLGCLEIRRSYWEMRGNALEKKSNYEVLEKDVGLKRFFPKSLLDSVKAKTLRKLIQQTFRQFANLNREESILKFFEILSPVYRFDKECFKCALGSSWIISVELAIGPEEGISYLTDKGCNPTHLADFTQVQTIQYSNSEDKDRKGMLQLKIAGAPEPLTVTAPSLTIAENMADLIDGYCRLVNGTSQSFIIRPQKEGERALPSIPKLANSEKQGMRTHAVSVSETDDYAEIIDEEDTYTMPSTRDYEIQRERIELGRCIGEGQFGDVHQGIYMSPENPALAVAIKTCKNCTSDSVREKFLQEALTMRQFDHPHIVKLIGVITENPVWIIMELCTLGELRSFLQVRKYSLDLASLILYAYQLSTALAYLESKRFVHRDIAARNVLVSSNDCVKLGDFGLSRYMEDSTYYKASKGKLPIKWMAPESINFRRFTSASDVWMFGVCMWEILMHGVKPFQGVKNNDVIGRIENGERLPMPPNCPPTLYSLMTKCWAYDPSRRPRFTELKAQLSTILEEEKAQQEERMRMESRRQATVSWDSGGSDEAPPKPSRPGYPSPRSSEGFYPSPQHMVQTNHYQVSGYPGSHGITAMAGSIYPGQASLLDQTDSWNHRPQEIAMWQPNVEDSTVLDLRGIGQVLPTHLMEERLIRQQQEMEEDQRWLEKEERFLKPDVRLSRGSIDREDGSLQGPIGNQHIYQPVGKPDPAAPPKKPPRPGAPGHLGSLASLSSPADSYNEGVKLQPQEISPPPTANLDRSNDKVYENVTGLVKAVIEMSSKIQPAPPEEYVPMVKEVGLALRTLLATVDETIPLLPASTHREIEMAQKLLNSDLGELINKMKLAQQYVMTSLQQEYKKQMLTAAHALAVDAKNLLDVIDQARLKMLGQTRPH
Assay [4] relates to Fibrinogen (Alexa647-labelled). Nature of the assay: Alexa647-fibrinogen binding to printed small molecules – biochemical, small-molecule microarray, 635/667 nm fluorescence, artefact control for SMM control-protein annotation, profiling panel (AID 1131).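 Note: z-score merges 667 nm fluorescence with per-spot signal-to-noise over triplicate slides.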 The note with it: fibrinogen-A647 binding fluorescence, higher = more signal.
Assay [5] has as its target Follistatin (Homo sapiens) (UniProt P19883). Nature of the assay: FST protein binding to printed compounds – biochemical, small-molecule microarray, 635/667 nm fluorescence, primary screen (AID 1132). The note with it: 635 nm fluorescence, higher = more signal.
Assay [6] deals with Fibroblast growth factor 2 (Homo sapiens) (UniProt P09038). Nature of the assay: basic fibroblast growth factor binding to printed compounds – biochemical, small-molecule microarray, 635/667 nm fluorescence, primary screen (AID 1133). The note with it: FGF2, fluorescence 635/667, higher = more signal.
Fibroblast growth factor 2 (Homo sapiens), sequence (P09038 whole entry, looked up): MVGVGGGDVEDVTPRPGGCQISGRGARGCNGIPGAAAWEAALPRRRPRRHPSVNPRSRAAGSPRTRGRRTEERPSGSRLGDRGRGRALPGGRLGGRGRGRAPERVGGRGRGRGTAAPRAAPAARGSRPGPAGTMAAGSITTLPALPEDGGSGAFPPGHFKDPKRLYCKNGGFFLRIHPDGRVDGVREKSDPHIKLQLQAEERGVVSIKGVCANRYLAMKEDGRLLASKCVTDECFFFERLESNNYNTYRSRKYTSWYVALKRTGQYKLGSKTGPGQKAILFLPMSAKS
A short description of assay [7]: JC-1 mitochondrial potential readout, lung cancer cells – cell-based, A549, JC-1 fluorescence, basal, 24 h, 100 nL, profiling panel (AID 1138).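 Note: A549 lung adenocarcinoma cells under basal conditions with no added stimulus; test concentration not given here.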 Particulars: higher = more signal.
For assay [8], the system named is Lefty1. Nature of the assay: Lefty1 protein binding to printed compounds – biochemical, small-molecule microarray, 635/667 nm fluorescence, primary screen (AID 1139). The note with it: fluorescence 635/667, higher = more signal.
Assay [9] deals with wheat germ agglutinin (Triticum aestivum), Alexa647-labelled. Nature of the assay: Alexa647-WGA lectin binding to printed small molecules – biochemical, small-molecule microarray, 635/667 nm fluorescence, artefact control for SMM control-protein annotation, profiling panel (AID 1140).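 Note: score merges 667 nm feature emission with signal to noise over triplicate slides.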 Particulars: WGA-A647 binding, 635 nm fluorescence, higher = more signal.
The target in assay [10] is Luciferin 4-monooxygenase (Photinus pyralis) (UniProt P08659). Nature of the assay: inhibition of purified Photinus pyralis luciferase – biochemical, luminescence, purified enzyme, 2006 set, primary screen (AID 1141).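 Note: cell-free assay with purified firefly luciferase at 100 ng per well in PBS; test concentration not given here.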 The note with it: purified firefly luciferase, SteadyGlo luminescence, 30 min; higher = more signal, called active from +8 up or from −8 down.
Luciferin 4-monooxygenase (Photinus pyralis), sequence (P08659 whole entry, looked up): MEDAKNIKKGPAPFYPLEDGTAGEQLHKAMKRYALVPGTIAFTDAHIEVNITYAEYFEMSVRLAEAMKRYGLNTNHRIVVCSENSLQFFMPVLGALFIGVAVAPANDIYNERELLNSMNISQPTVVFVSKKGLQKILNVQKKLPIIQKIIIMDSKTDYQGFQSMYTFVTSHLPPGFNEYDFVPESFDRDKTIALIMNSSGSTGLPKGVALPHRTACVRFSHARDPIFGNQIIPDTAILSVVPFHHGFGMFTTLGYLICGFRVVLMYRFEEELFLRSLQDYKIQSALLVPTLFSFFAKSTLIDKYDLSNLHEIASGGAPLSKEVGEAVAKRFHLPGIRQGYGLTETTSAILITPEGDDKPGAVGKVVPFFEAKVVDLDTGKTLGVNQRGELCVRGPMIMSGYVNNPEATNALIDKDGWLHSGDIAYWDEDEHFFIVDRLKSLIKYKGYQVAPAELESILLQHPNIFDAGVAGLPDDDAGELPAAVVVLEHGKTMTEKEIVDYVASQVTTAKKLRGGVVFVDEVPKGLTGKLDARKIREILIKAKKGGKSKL
In assay [11] the test system is Wnt5a (protein binding on small-molecule microarray). Nature of the assay: small molecules binding Wnt5a protein – biophysical, small-molecule microarray, 635/667 nm fluorescence, primary screen (AID 1142).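 Note: fluorescence read at 667 nm with signal to noise per printed feature.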 The note with it: 635 nm fluorescence, higher = more signal.
Assay [12] in a line: ATP-based viability of Huh7 replicon cells – cell-based, CellTiter-Glo luminescence, basal, 48 h, cytotoxicity control for HCV replication inhibitor project, primary screen (AID 1143).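 Note: Huh7 hepatoma cells carrying a hepatitis C replication reporter with no stimulus; test concentration not given here.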 Particulars: higher = more signal, called active from +8 up or from −8 down.
Assay [13] can be described thus: Pseudomonas biofilm growth suppression – PAO1 strain, BacTiter-Glo luminescence, LB-PBS, primary screen (AID 1144). The note with it: P. aeruginosa PAO1 biofilm, 12 h, higher = more signal.
A short description of assay [14]: basal CRE-LacZ reporter activity in PC12 – cell-based, unstimulated, primary screen (AID 1145). The note with it: no forskolin, luminescence, 4.5 h, higher = more signal, called active from +8 up or from −8 down.
A short description of assay [15]: forskolin-driven CRE-LacZ activity in PC12 – cell-based, CRE-LacZ reporter, forskolin-stimulated, primary screen (AID 1146).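 Note: PC12 cells with 6xCRE LacZ reporter stimulated by forskolin 10 µM; beta-galactosidase reporter signal reflecting CREB driven transcription.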 Particulars: luminescence, 4.5 h, higher = more signal, called active from +8 up or from −8 down.
In assay [16] the target is Streptavidin (Streptomyces avidinii) (UniProt P22629). Nature of the assay: compounds binding control protein streptavidin – biophysical, small-molecule microarray, 635/667 nm fluorescence, artefact control for SMM compound annotation, primary screen (AID 1147).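 Note: signal reflects streptavidin binding to arrayed compounds as a control protein.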 Particulars: higher = more signal.
Streptavidin (Streptomyces avidinii), sequence (P22629 whole entry, looked up): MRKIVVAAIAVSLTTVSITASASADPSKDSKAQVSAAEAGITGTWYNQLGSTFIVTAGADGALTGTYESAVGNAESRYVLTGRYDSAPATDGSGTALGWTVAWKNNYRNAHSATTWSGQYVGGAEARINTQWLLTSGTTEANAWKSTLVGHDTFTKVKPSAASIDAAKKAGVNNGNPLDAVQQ
Assay [17] can be described thus: probe aInhba binding on compound microarray – biochemical, small-molecule microarray, 635/667 nm fluorescence, primary screen (AID 1148).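 Note: score merges 667nm spot fluorescence with signal-to-noise for antibody binding to printed compounds.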 The note with it: higher = more signal.
Assay [18] has as its target Torsin-1A (Homo sapiens) (UniProt O14656). Nature of the assay: TOR1A wild-type binding on microarray – cell lysate, small-molecule microarray, lysate, 635/667 nm, primary screen (AID 1149). Particulars: COS7 hTOR1A-WT lysate, 635 nm fluorescence, higher = more signal.
The target is the same in assay [19]. Nature of the assay: torsin A mutant lysate binding on microarrays – cell lysate, small-molecule microarray, COS7 lysate, 635/667 nm fluorescence, primary screen (AID 1150).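 Note: score pools 667 nm emission and signal to noise measuring lysate protein binding.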 Particulars: COS7 hTOR1A mutant lysate, 635 nm fluorescence, higher = more signal.
The test system of assay [20] is Sonic hedgehog protein (Shh). Nature of the assay: Sonic hedgehog microarray binding compounds – biochemical, small-molecule microarray, 635/667 nm fluorescence, primary screen (AID 1151).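 Note: Shh protein binding to compounds spotted on small-molecule microarray slides; score combines spot fluorescence intensity with signal-to-noise across triplicate slides.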 Particulars: 635 nm fluorescence, higher = more signal.

The source made the active and inactive calls. Unless noted, the rule behind the calls is not given here.

Follistatin (Homo sapiens), sequence (P19883 whole entry, looked up): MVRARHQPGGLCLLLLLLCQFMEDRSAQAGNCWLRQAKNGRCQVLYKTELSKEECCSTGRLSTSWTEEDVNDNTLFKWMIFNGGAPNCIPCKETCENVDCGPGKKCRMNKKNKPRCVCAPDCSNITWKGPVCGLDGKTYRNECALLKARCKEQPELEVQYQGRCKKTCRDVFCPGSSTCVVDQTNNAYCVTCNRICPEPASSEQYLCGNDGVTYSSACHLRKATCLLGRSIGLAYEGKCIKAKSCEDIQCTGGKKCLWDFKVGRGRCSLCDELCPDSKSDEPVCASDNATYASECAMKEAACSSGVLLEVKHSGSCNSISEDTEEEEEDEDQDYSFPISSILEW
Torsin-1A (Homo sapiens), sequence (O14656 whole entry, looked up): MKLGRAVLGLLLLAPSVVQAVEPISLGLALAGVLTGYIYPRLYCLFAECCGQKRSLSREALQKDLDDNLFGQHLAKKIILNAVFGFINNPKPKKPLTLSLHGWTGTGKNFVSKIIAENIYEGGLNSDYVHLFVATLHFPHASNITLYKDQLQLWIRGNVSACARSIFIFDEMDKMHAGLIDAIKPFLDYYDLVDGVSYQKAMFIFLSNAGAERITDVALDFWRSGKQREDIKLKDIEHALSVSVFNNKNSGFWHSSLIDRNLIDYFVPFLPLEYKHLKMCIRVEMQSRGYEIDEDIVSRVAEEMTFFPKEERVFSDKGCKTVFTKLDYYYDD

On to `CC(=O)NCCCC[C@@H]1NC(=O)[C@@H]2C[C@H](C(=O)NCCCCCC[N+](C)(C)C)[C@H](c3ccc(O)cc3)N2C1=O`, for which the composite z-score was 3.45 in [1]; 0.377 in assay [2]; -0.153 in assay [3]; 0.333 in assay [4]; 1.41 in assay [5]; 1.56 in assay [6]. The composite z-score was 0.907 in assay [8]; 0.78 in [9]; 0.0463 in assay [11]; -0.314 in assay [16]; -0.105 in [17]; 0.0055 in assay [18]. For the same compound, the composite z-score in assay [19] stood at 0.885; in assay [20] it was 1.75. The z-score in [7] was -0.856; in [10] it was 0.32 (inactive); in assay [12], 0.159 (inactive); in assay [13], 0.795 (inactive); in assay [14], -0.675 (inactive); in assay [15] it was -0.293 (inactive).
Regarding `NC(=O)N1C(=O)C2C(C1=O)C1C=C(CCCO)C2C(c2ccc(CN3CCCC3)cc2)N1Cc1cccc(OC(F)(F)F)c1` (stereo not given), the composite z-score in assay [1] came out at 0.22; in assay [2], 0.429; in assay [3], 0.102; in assay [4] it was 0.33; in assay [5], 1.05; in [6] it was 0.532. Further, the composite z-score was 1.38 in assay [8]; 0.0168 in assay [9]; 0.232 in assay [11]; -0.157 in assay [16]; -0.0736 in [17]; 0.094 in assay [18]. In addition, the composite z-score in [19] was 0.462; in [20], 1.86. Moreover, the z-score in assay [7] is 1.39; in assay [10], -0.84 (inactive); in assay [12], -0.596 (inactive); in assay [13], 0.963 (inactive); in assay [14], 0.494 (inactive); in assay [15], -0.679 (inactive).
`C=CCC(OC(C)=O)[C@@H]1[C@@H](N(Cc2cc3ccccc3o2)C(=O)c2ccc(-c3ccccc3)cc2)c2cc(OCCCO)ccc2N1C(=O)c1ccc2ccccc2n1` (stereo not given in full): the composite z-score was -0.492 in [1]; -1.42 in [2]; 0.202 in assay [3]; -0.858 in assay [4]; 0.313 in assay [5]; -0.171 in assay [6]. The composite z-score in assay [8] was -0.194; in assay [9], -0.0535; in assay [11] it was -0.202; in assay [16], 0.378; in assay [17] it was 0.0228; in [18] it was 0.179. Also, the results for the composite z-score in [19] and in assay [20] were 0.165 and 0.135, respectively. The z-score in assay [7] is 1.71; in assay [10] it was -0.847 (inactive); in assay [12], 0.214 (inactive); in assay [13], -0.115 (inactive); in assay [14], 2.46 (inactive); in assay [15] it was -0.531 (inactive).
Turning to `COCCOC(=O)N1C(=O)[C@@]2(c3cc(C#CC4(O)CCCCCC4)ccc31)[C@H](C(=O)NC[C@H](O)c1ccccc1)[C@H]1C(=O)O[C@H](c3ccccc3)[C@H](c3ccccc3)N1[C@@H]2c1ccc(O)cc1`, the composite z-score in assay [1] was determined as 1.39; in [2], 1.18; in assay [3], 0.392; in [4], 0.721; in assay [5] it was 0.37; in [6], 0.774. The composite z-score was determined as 0.439 in assay [8]; 0.721 in [9]; 0.233 in [11]; 0.315 in assay [16]; 0.12 in assay [17]; 0.415 in [18]. Besides, the values for the composite z-score in [19] and in assay [20] were 0.174 and 1.07, respectively. Further, the z-score was 0.139 in assay [7]; -0.474 (inactive) in assay [10]; -0.622 (inactive) in assay [12]; 0.588 (inactive) in [13]; 0.342 (inactive) in assay [14]; 0.0418 (inactive) in [15].
`COC(=O)[C@@]1(Cc2ccc(F)cc2)[C@H]2c3cc(C(=O)N(C)C)n(CCO)c3C[C@H]2CN1C(=O)c1ccccc1`: the composite z-score in assay [1] is 2.78; in assay [2], 0.889; in assay [3], 0.991; in assay [4], 0.797; in assay [5], -0.409; in [6], -0.566. The composite z-score in assay [8] was -0.483; in [9], 0.718; in assay [11], -0.0929; in assay [16], -0.208; in [17], 0.0464; in [18], 0.149. For the same compound, the composite z-score is 0.297 in [19] and -0.653 in [20]. Further, the z-score was -0.0423 in assay [7]; -0.683 (inactive) in assay [10]; -0.494 (inactive) in [12]; -0.0693 (inactive) in assay [13]; 0.773 (inactive) in [14]; 0.0355 (inactive) in assay [15].
